PubChem BioAssay
A number with no mark means an inactive call. The rule behind the calls is not given here.

What follows are compounds tested on Aerobactin synthetase IucA (Klebsiella pneumoniae, hypervirulent) (assay: biochemical IucA inhibition screen of LOPAC library by absorbance (AID 1346212;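 note: 100% = no compound wells and 0% = no enzyme wells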)). Settings: IucA enzyme assay, absorbance (OD) readout; hits give low values;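 tested at 8 µM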.

SMILES | remaining activity
O=C(c1ccc2c(c1)OCCO2)N1CCCCC1 | 87.4%
N#Cc1c(-c2ccccc2)no[n+]1[O-] | 125%
O=c1onc2cnc3ccccc3n12 | 112%
COCc1nc2c([nH]1)c(=O)n(C)c(=O)n2CC(C)C | 112%
O=[N+]([O-])c1ccc(CSc2ncnc3c2ncn3[C@@H]2O[C@H](CO)[C@@H](O)[C@H]2O)cc1 | 126%
Oc1ccc(C2CNCCc3c2cc(O)c(O)c3Cl)cc1 (stereo not given) | 94.3%
CSC(=N)N | 123%
Nc1nc(N)c2nc(CNc3ccc(C(=O)N[C@@H](CCC(=O)O)C(=O)O)cc3)cnc2n1 | 112%
O=C(Nc1cccc(C(=O)Nc2ccc(S(=O)(=O)O)c3cc(S(=O)(=O)O)cc(S(=O)(=O)O)c23)c1)Nc1cccc(C(=O)Nc2ccc(S(=O)(=O)O)c3cc(S(=O)(=O)O)cc(S(=O)(=O)O)c23)c1 | 88.6%
COc1cc2c(cc1OC)[C@@H](c1ccccc1)CN(C)CC2 | 102%
O=C(O)c1ccccc1Nc1cccc(OCc2ccc3ccccc3n2)c1 | 125%
CN(CC[C@@H](Oc1ccc(C(F)(F)F)cc1)c1ccccc1)CC(=O)O | 118%
COc1cc2c(CCNC(C)=O)c[nH]c2cc1O | 92.2%
C/C=C1\C(=O)C[C@H]2[C@@H]3CCC4=CC(=O)CC[C@]4(C)[C@H]3CC[C@]12C | 101%
NC[C@@H]1O[C@H](O[C@H]2[C@@H](O)[C@H](O[C@@H]3[C@@H](O)[C@H](N)C[C@H](N)[C@H]3O[C@H]3O[C@H](CO)[C@@H](O)[C@H](O)[C@H]3N)O[C@@H]2CO)[C@H](N)[C@@H](O)[C@@H]1O | 104%
CC[C@@H]1SC2(CCN(C)CC2)NC1=O | 91.6%
CC(Oc1ccc(Oc2cnc3ccc(Cl)cc3n2)cc1)C(=O)O (stereo not given) | 108%
CCCOC(=O)c1c(-c2ccccc2)nc(CC)c(C(=O)SCC)c1CCC | 106%
OCc1ccc(-c2nn(Cc3ccccc3)c3ccccc23)o1 | 118%
CC(C)NC[C@@H](O)COc1ccc(CC(N)=O)cc1 | 117%

SMILES | remaining activity
N[C@H](C(=O)O)[C@H](O)C(=O)O | 106%
CC1=C(CC(=O)O)c2cc(F)ccc2/C1=C\c1ccc(S(C)(=O)=O)cc1 | 93.6%
Nc1nc(Nc2ccccc2)nc2c1ncn2[C@@H]1O[C@H](CO)[C@@H](O)[C@H]1O | 106%
C=CC[C@H](N)C(=O)O | 95.7%
CCN(CC)C(=O)c1ccc(O)c(OC)c1 | 122%
CC(=O)SCC[N+](C)(C)C | 117%
NCCNC(=O)c1ccc(Cl)cc1 | 88.1%
CCCCCCCCCCCCCCCC(=O)NCC(COP(=O)([O-])OCC[N+](C)(C)C)OCC (stereo not given) | 74.4%
CCOC(=O)Nc1ccc(NCc2ccc(F)cc2)nc1N | 97.8%
COC(=O)c1c(-c2cc(OC)c(OC)c(OC)c2)c2ccnc(OCc3ncccn3)c2c(=O)n1Cc1ccnc(C)c1 | 101%
N=C(N)SCCc1cnc[nH]1 | 122%
O=c1ccn([C@@H]2O[C@H](COP(=O)(O)OP(=O)(O)O)[C@@H](O)[C@H]2O)c(=O)[nH]1 | 106%
O=C(Nc1ccccc1)c1cc([N+](=O)[O-])ccc1Cl | 115%
C#C[C@]1(O)CC[C@H]2[C@@H]3CCC4=Cc5nc6nc7ccccc7n6cc5C[C@]4(C)[C@H]3CC[C@@]21C | 123%
NC(=S)NCCCC(N)C(=O)O (stereo not given) | 102%
COc1cccc(C(=O)NCCN2CCN(c3ccc(Cl)cc3)CC2)c1 | 124%
Brc1ccc([C@H]2CN3CCSC3=N2)cc1 | 105%
CN1CCCC1c1cccnc1 (stereo not given) | 115%
CN(C)c1cc2c(Nc3ccc4c(cnn4Cc4ccccc4)c3)ncnc2cn1 | 115%
CNc1cc(NS(=O)(=O)c2ccc(N)cc2)nc(NC)n1 | 104%
